# The source made the active and inactive calls.
# How the values were obtained:
# Albumin (Bos taurus) = Albumin (Bos taurus) (UniProt P02769); test: bovine serum albumin binders on microarray, profiling panel, artefact control for SMM control protein annotation, biochemical, small-molecule microarray, Alexa647 label, 635/667 nm fluorescence (AID 1118); details: BSA-A647 binding, fluorescence 635 nm, higher = more signal;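 also: score merges 667 nm emission intensity and signal-to-noise per printed compound spot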
# [1] = small-molecule microarray binders of probe aXIP, primary screen, biochemical, NeuroSMM set, 635/667 nm fluorescence (AID 1119); details: higher = more signal, called active from +8 up or from −8 down;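 also: probe is the protein aXip251-270 applied at 1 µg/mL to compound-printed slides; binding of probe to printed compounds measured as 667 nm fluorescence plus signal to noise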
# [2] = small-molecule binders of probe aNOTCH3, primary screen, biochemical, small-molecule microarray, 635/667 nm fluorescence (AID 1120); details: higher = more signal;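 also: probe is a biotin-tagged antibody raised against NOTCH3 rather than NOTCH3 protein; score merges spot fluorescence near 667 nm with spot signal to noise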
# [3] = small-molecule binders of probe aNOTCH2, primary screen, biochemical, small-molecule microarray, 635/667 nm fluorescence (AID 1121); details: higher = more signal;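 also: score merges feature fluorescence read at 667 nm with its signal to noise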
# [4] = target: Carbonic anhydrase 2 (Homo sapiens) (UniProt P00918); test: CAII small-molecule binders, profiling panel, biochemical, small-molecule microarray, Alexa647-labelled CAII (AID 1122); details: CAII-A647 binding fluorescence, higher = more signal
# [5] = COS7 lysate on small-molecule microarray, probe aHis, 635 nm (AID 1123); details: COS7 cell lysate, fluorescence, higher = more signal;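 also: z-score combines 667nm fluorescence intensity with signal-to-noise per printed compound spot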
# [6] = compound binding in COS7 lysate, probe aLAP1, primary screen, cell lysate, small-molecule microarray (AID 1124); details: probe aLAP1, fluorescence, higher = more signal;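 also: lysate comes from COS7 cells expressing LAP1 and is applied at 0.3 µg/mL; score merges spot fluorescence near 667 nm with signal-to-noise over triplicate slides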
# Sam68 (KHDRBS1) = test: Sam68 small-molecule binders, primary screen, biochemical, small-molecule microarray, 635 nm fluorescence (AID 1125); details: small-molecule microarray binding, higher = more signal;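 also: score merges 667 nm channel intensity with signal to noise over triplicate slides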
# [7] = system: Chordin-like protein 2 (CHRDL2); test: CHRDL2 small-molecule binders, primary screen, biochemical, small-molecule microarray, 635 nm fluorescence (AID 1126); details: small-molecule microarray binding, fluorescence 635 nm; higher = more signal;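 also: printed compound slides probed with Chrdl2 protein at 4 µg/mL for 1 h at 4 C; score merges 667 nm emission intensity with signal to noise over three replicate slides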
# [8] = target: Concanavalin-A (Canavalia ensiformis) (UniProt P02866); test: ConA small-molecule binders, primary screen, artefact control for SMM control protein annotation, biochemical, small-molecule microarray, Alexa647 label, 635 nm (AID 1127); details: ConA-A647 binding fluorescence, higher = more signal;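 also: z combines 667 nm emission intensity with signal-to-noise across three replicate slides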
# Sequence of Concanavalin-A (Canavalia ensiformis) (P02866 whole entry, looked up): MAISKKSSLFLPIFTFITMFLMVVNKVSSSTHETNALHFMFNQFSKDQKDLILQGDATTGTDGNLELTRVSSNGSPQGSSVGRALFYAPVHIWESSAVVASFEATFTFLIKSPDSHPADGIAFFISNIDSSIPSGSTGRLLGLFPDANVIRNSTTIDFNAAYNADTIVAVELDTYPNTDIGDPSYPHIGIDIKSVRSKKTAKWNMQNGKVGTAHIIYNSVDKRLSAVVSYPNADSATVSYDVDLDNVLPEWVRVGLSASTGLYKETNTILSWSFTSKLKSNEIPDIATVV
# Sequence of Albumin (Bos taurus) (P02769 whole entry, looked up): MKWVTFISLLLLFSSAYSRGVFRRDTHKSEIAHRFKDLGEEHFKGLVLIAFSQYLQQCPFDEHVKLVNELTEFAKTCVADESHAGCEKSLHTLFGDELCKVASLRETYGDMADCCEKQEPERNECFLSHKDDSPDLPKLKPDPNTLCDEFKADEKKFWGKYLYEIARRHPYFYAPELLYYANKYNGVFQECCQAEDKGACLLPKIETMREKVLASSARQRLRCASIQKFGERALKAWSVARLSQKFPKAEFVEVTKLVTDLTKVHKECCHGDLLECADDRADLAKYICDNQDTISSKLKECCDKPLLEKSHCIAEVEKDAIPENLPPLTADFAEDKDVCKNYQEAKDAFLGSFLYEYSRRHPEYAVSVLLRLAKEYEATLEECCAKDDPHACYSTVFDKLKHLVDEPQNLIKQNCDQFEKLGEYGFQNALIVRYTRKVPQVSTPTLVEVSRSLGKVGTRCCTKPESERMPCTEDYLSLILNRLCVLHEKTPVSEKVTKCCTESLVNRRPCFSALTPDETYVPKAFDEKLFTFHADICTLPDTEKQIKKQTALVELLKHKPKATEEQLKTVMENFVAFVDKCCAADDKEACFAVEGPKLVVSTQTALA
SMILES,composite z-score (Albumin (Bos taurus)),composite Z-score [1],composite z-score [2],composite z-score [3],composite z-score [4],composite z-score [5],composite z-score [6],composite z-score (Sam68 (KHDRBS1)),composite z-score [7],composite z-score [8]
C#CCN(CC=C(C)C)[C@H](CO)c1ccccc1,-0.258,0.289 (inactive),0.0081,-0.0819,-0.0144,-0.41,-0.277,0.584,-0.184,-0.711
CN1C(=O)C2C=CC(C(O)c3cccs3)N(Nc3ccccc3)C2C1=O (stereo not given),0.95,-0.227 (inactive),0.0873,-0.0856,0.831,1.87,-0.0235,0.186,0.0907,0.442
[N-]=[N+]=Nc1ccccc1C[C@@]1(C(=O)NCCN2CCOCC2)N=C(c2ccc(OCCCO)cc2)O[C@@H]1c1ccccc1,0.831,0.255 (inactive),0.144,-0.221,0.468,2.87,0.872,1.3,-0.11,1.11
COC(=O)[C@@]1(Cc2ccc(F)cc2)[C@H]2c3cc(C(=O)N4CCCC4)n(Cc4cc(C)n(C)n4)c3C[C@H]2CN1C(=O)c1ccccc1,1.09,2.46 (inactive),0.318,0.385,0.664,3.58,1.14,1.32,-0.642,1.14
CCCCC(O)C1C=CC2C(=O)N(c3ccccc3)C(=O)C2N1Nc1ccccc1F (stereo not given),0.8,1.54 (inactive),0.378,0.387,0.747,2.54,0.439,1.12,0.0354,1.13
COC(=O)[C@@]1(Cc2ccc(F)cc2)[C@H]2c3cc(C(=O)N4CCCC4)n(Cc4ccc(C)o4)c3C[C@H]2CN1C(=O)c1ccccc1,0.469,0.157 (inactive),0.28,0.354,0.546,1.95,0.137,-0.459,-0.549,0.851
CC(C)(C)OC(=O)CC[C@@]1(C(=O)NCC(O)CO)N=C(c2ccc(OCCCO)cc2)O[C@@H]1c1ccccc1N=[N+]=[N-] (stereo not given in full),0.866,0.559 (inactive),0.183,0.0083,0.741,3.53,0.537,1.16,-0.121,1.2
C=CCOC(=O)[C@@H]1[C@H]2C(=O)O[C@H](c3ccccc3)[C@H](c3ccccc3)N2[C@H](c2ccc(OCCOC(=O)[C@@H]3C[C@@H]4C(=O)N5CCC[C@H]5C(=O)N4[C@@H]3c3ccc(O)cc3)cc2)[C@@]12C(=O)Nc1ccc(I)cc12,0.71,1.23 (inactive),-0.0831,-0.145,0.419,1.33,-0.0072,1.19,0.593,1.12
CC1CC/C=C\[C@H]2OC34C=CCN(Cn5nnc6ccccc65)C(=O)[C@H]3N(C(CO)C(C)C)C(=O)[C@@H]4C2C(=O)O1 (stereo not given in full),0.568,-0.0775 (inactive),-0.0647,-0.14,0.662,2.23,0.549,0.272,-0.89,-0.43
COC(=O)[C@@]1(Cc2ccccc2)[C@H]2c3cc(C(=O)N4CCCC4)n(CC4CC4)c3C[C@H]2CN1C(=O)c1ccccc1,0.946,1.02 (inactive),1.13,0.389,0.641,2.89,0.114,1.3,-0.311,0.818
[N-]=[N+]=NCc1ccccc1C[C@]1(C(=O)O)N=C(c2ccc(OCCCO)cc2)O[C@H]1c1ccccc1N=[N+]=[N-],0.82,-0.17 (inactive),0.238,0.0755,0.55,2.64,0.571,1.32,-0.958,1.05
COCCOC(=O)N1C(=O)[C@@]2(c3cc(C#CCCO)ccc31)[C@H](c1ccc(OCCO)cc1)N1[C@H](c3ccccc3)[C@H](c3ccccc3)OC(=O)[C@H]1[C@@H]2C(=O)N1CCN(c2ncccn2)CC1,0.679,-0.114 (inactive),0.162,-0.161,0.31,2.03,0.602,1.29,0.718,1.15
COCCCN1C(=O)[C@@]2(Cc3ccccc31)c1ccccc1C(=O)N(Cc1ccccc1C(F)(F)F)[C@H]2c1ccc(CO)cc1,-0.857,0.225 (inactive),-0.401,0.402,0.138,-0.176,-0.395,1,1.09,0.961
CC(C)(C)OC(=O)CC[C@]1(C(=O)NCC(O)CO)COC(c2ccc(OCCCO)cc2)=N1 (stereo not given in full),0.693,0.0333 (inactive),0.0425,-0.106,0.828,2.68,-0.45,0.949,-1.53,0.504
C=CCN1C(=O)[C@]2(O[C@H](CCO)[C@@H]([Si](C)(C)c3ccc(OC)cc3)[C@@H]2C)c2cc(N3C(=O)c4cccc5cccc3c45)ccc21,0.634,-0.106 (inactive),-0.0377,-0.0956,0.542,0.808,0.0553,0.838,0.0493,0.795
COc1ccc(CCNC(=O)[C@@]2(C)c3ccccc3C(=O)N(Cc3cc(F)cc(C(F)(F)F)c3)[C@H]2c2ccc(CO)cc2)cc1,-0.825,0.633 (inactive),-0.189,-0.054,0.726,1.71,0.54,-0.342,0.126,-0.307
CC(C)(C)OC(=O)CC[C@@]12N=C(c3ccc(OCCCO)cc3)O[C@@H]1c1ccccc1N(CCS(=O)(=O)c1ccccc1)C2=O,-0.458,0.733 (inactive),0.106,-0.179,0.73,1.59,0.184,0.461,0.623,1.14
COc1cc2c(cc1O)C=[N+](Cc1cccc(OC(F)(F)F)c1)CC2,0.828,0.0714 (inactive),-0.0879,-0.172,0.61,-0.784,0.173,-0.933,0.156,-0.27
C=CC[C@@]1(C(N)=O)N=C(c2ccc(OCCCO)cc2)O[C@@H]1c1ccccc1CN=[N+]=[N-],0.85,-0.631 (inactive),0.185,-0.0712,0.875,3.25,1.13,1.3,-0.41,1
CCN(CC)c1ccc(N2CC=CC34O[C@@H]5/C=C\CCCOC(=O)C5[C@H]3C(=O)N(CCO)[C@@H]4C2=O)cc1 (stereo not given in full),-0.633,0.858 (inactive),-0.299,-0.14,0.78,0.534,0.485,-0.526,-1.39,-0.362
C=CC[C@]1(C(=O)N2CCCCC2)N=C(c2ccc(OCCCO)cc2)O[C@H]1c1ccccc1,0.579,0.458 (inactive),0.748,0.429,0.63,2.04,0.488,1.31,0.238,0.387
O=C(NCc1ccccc1)[C@@H]1c2ccccc2C(=O)N(CC23CC4CC(CC(C4)C2)C3)[C@H]1c1ccc(CO)cc1,0.438,1.23 (inactive),-0.274,-0.265,0.467,0.813,1.17,1.28,0.452,1.1
COC(=O)[C@@]1(Cc2ccc(F)cc2)[C@H]2c3cc(C(=O)N(C)C)n(CC4CC4)c3C[C@H]2CN1C(=O)c1ccccc1,1.02,-0.0191 (inactive),1.65,0.904,0.773,3.27,0.698,1.35,-0.542,1.1
COc1ccc(C(=O)Nc2ccc(CN3C(=O)[C@@]4(O[C@@H](CC(=O)N5CCC[C@H]5CO)[C@H]([Si](C)(C)c5ccc(OC)cc5)[C@H]4C)c4ccccc43)cc2)cc1,0.042,0.277 (inactive),-0.0219,-0.0389,0.51,1.78,0.045,1.31,0.989,1.08
C=CCOC(=O)[C@@H]1[C@H]2C(=O)O[C@H](c3ccccc3)[C@H](c3ccccc3)N2[C@H](c2ccc(OCCOC(=O)[C@@H]3C[C@@H]4C(=O)N[C@@H](CCCC[N+](C)(C)C)C(=O)N4[C@@H]3c3cccc(OCCO)c3)cc2)[C@@]12C(=O)Nc1ccc(I)cc12,0.769,0.516 (inactive),0.0257,-0.0666,0.46,1.9,0.0596,1.29,1.21,1.19
C=C(CCCC)C(=O)CC[C@H](OC(=O)c1cccnc1)c1ccccc1OCCO,0.287,1.71 (inactive),-0.0345,-0.161,0.268,0.232,0.259,-0.546,0.335,0.277
CN(C)C(=O)[C@@]1(Cc2ccccc2)N=C(c2ccc(OCCCO)cc2)O[C@H]1c1ccccc1N=[N+]=[N-],0.952,-0.0707 (inactive),0.516,-0.0422,0.765,2.88,0.935,1.29,0.152,1.13

# Reference: PubChem BioAssay
